From PubChem BioAssay AID1672 (Johns Hopkins Ion Channel Center, 2009)
Hit rate of the full screen: of about 310,000 compounds, about 2,600 (0.84%) were called active.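 The calls were made as follows: active = fluorescence ratio B-score at or below minus 3 SD of library scores, with starting-brightness B-score within 2 SD (cut at about -4.2 in these data); inactive = the rest.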 Only a selection was taken, and actives are over-represented in it overall.

Biological target: Inward rectifier potassium channel 2 (Mus musculus) (UniProt P35561)
Sequence (P35561 whole entry, looked up): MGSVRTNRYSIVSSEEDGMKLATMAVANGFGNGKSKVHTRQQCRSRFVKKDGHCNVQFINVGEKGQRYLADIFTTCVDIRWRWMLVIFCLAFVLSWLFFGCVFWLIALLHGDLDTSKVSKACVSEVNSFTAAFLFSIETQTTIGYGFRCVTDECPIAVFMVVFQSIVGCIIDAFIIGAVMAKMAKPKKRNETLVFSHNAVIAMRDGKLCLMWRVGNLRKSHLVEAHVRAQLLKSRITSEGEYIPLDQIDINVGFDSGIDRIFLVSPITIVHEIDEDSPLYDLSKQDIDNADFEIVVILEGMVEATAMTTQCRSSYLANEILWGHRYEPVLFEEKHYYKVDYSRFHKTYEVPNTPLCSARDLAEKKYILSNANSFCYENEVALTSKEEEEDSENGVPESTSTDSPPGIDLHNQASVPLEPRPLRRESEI
Test: blocks the mouse Kir2.1 inward-rectifier potassium channel (AID 1672);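 also: channel flux triggered by added potassium and thallium sulfate stimulus; B-score of peak minus minimum fluorescence over baseline after thallium stimulus; more negative B-score means stronger Kir2.1 block with less thallium influx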
Settings: HEK293-Kir2.1, FluxOR thallium flux fluorescence; at 10 µM; active compounds read low

B-score, active:
COc1cc(NC(=O)c2ccccc2NS(=O)(=O)c2ccc(Cl)s2)cc(OC)c1 -4.91
CCCCCCCCCCOC(=O)Cn1c(COc2ccc(C)cc2)[n+](C)c2ccccc21 -17.5
CCCCOC(=O)Cn1c(=O)n(CC(=O)OCCCC)c2cc(C)ccc21 -7
COc1ccc(CCN=C2SCC(=O)N2Cc2ccccc2)cc1OC -8.95
Nc1ccccc1SC(C[N+](=O)[O-])c1ccccc1 (stereo unspecified) -7.5
CCOC(=O)c1c(C)[nH]c(C)c1S(=O)(=O)NCCCc1ccco1 -4.22
O=C(Nc1cccc(-c2cscn2)c1)C1CCN(Cc2ccsc2)CC1 -7.36
C=CS(=O)c1sc(Cl)c(N2CCOCC2)c1[N+](=O)[O-] (stereo unspecified) -4.54
Cc1ccc2nc(NC(=O)CSc3nc(=O)n(CCCN(C)C)c4c3CCC4)sc2c1 -4.83
CCC(Cc1ccccc1)NS(=O)(=O)c1ccc2c(c1)NC(=O)CS2 (stereo unspecified) -7.18
O=C1Nc2cc(C(=O)N3CCC(N4CCCCC4)CC3)ccc2S/C1=C\c1ccccc1 -5.53
O=C(NC(Nc1nc2ccc([N+](=O)[O-])cc2s1)(C(F)(F)F)C(F)(F)F)c1ccccc1 -10.5
CC1=C/C(=N\OS(=O)(=O)c2ccccc2)C=CC1=O -8.49
CC(Nc1nc(N2CCCC2)nc2ccccc12)c1ccccc1 (stereo unspecified) -4.56
CC(C)c1ccc(N2CCN(C(=O)c3ccccc3NC(=O)/C=C(\C(=O)O)c3ccccc3)CC2)cc1 -8.79

B-score, inactive:
Cc1ccc2nc3n(c(=O)c2c1)CCC3 -2.3
Clc1ccc(-c2cc(-c3ccccn3)on2)c(Cl)c1 0.99
Cc1ccc(NC(=S)N(CCN2CCCCC2)Cc2ccco2)cc1C -0.41
NC(=O)c1cc(S(=O)(=O)NCCCc2ccco2)cs1 -1.45
CN(C)S(=O)(=O)c1cccc(-c2nn(-c3ccccc3)cc2/C=C2\SC(=S)N(CC(=O)O)C2=O)c1 0.81
CCC(C)N(C(=O)CSc1ncnc2c1cnn2-c1ccccc1)C1CCS(=O)(=O)C1 (stereo unspecified) 0.08
CC(C)(C)n1nc(Cc2cccc3ccccc23)c(C#N)c1N 0.39
CCCCCCCCCCCCN1[C@@H](CC(C)=O)c2cc(F)cc(F)c2S1(=O)=O 1.64
CC(O)C(NS(=O)(=O)c1ccc(Cl)cc1)C(=O)OCc1cc([N+](=O)[O-])cc2c1OCOC2 (stereo unspecified) -0.06
CCN(CC(=O)Nc1ccc(NC(C)=O)cc1)C(=O)C1CC(=O)N(Cc2ccc(C)cc2)C1 (stereo unspecified) 1.85
O=C(NCCC1CCCCN1S(=O)(=O)c1ccc(Cl)cc1)C(=O)NCc1ccco1 (stereo unspecified) 0.39
O=C(COC(=O)c1cccs1)Nc1ccccc1Cl -0.93
CC(C)(C)C(=O)Cn1c(NCCO)nc2ccccc21 -0.4
c1ccc2cc(OCCN3CCCC3)ccc2c1 1.22
Cc1nc(-c2ccccc2)sc1C1(C)CC(c2cccnc2)=NO1 (stereo unspecified) -0.61
CCn1c(SC(C)C(=O)Nc2ccc(N3CCOCC3)cc2)nnc1-c1ccco1 (stereo unspecified) -1.79
Cc1ccc(NC(=O)CSc2nc(=O)n(CCN(C)C)c3c2CCCC3)c(C)c1 -0.41
COc1ccc(NC(=O)C(=O)NCC(c2ccco2)N2CCc3ccccc3C2)cc1 (stereo unspecified) 1.13
N#CCCN(C(=O)COC(=O)C1CCN(c2ccc(C(F)(F)F)cn2)CC1)c1ccc(F)cc1 0.96
CC(C)(C)S(=O)(=O)c1ccccc1-c1noc(-c2ccccc2)c1C(N)=O -0.65
CCC(C)NC(=O)c1ccc(N2CCC3(CC2)OCCO3)c([N+](=O)[O-])c1 (stereo unspecified) 0.4
COc1ccc2c(c1)CCNC2Cc1ccc(OC)c(O)c1 (stereo unspecified) 1.91
CC(C)(C)N(CC#CCC(O)(c1ccccc1)C1CCCC1)CCO (stereo unspecified) -0.14
CC1(C)Oc2ccc3ccc(=O)oc3c2/C(=N/O)C1=O -3.77
COCCCNC(=S)NC(=O)c1ccccc1 0
C=CCC1(C(=O)N(C)Cc2ccccc2)CCN(C(=O)OC(C)(C)C)CC1 0.59
COc1ccc(OCC(O)CNCCNc2nccc(C(F)(F)F)n2)cc1 (stereo unspecified) -1.42
CCN(CC)CCOCCOc1ccc(Cl)c2ccccc12 -2.53
O=C(NNC(=O)c1ccc(-c2ccccc2)cc1)Nc1ccccc1 -0.44
COc1ccccc1C(=O)NC(CCSC)C(=O)N1CCN(C/C=C/c2ccccc2)CC1 (stereo unspecified) -1.22
CC(=O)NC(C)c1nc2ccccc2n1Cc1ccccc1F (stereo unspecified) -2.56
Nc1ccc(C(=O)N2CCN(S(=O)(=O)c3ccc(Cl)cc3)CC2)cc1[N+](=O)[O-] 0.63
O=C1[C@H]2[C@@H](c3ccc(F)cc3)N3C(=O)N(c4ccc(C(F)(F)F)cc4)C(=O)[C@@]3(Cc3ccccc3)[C@H]2C(=O)N1C1CCCCC1 -0.87
CC(C)COc1ccc(C(=O)OCC(=O)NCCC2=CCCCC2)cc1 -0.32
COc1ccc(C)cc1NC(=O)CSc1nnc2ccc(-c3ccccn3)nn12 0.98
CCCCn1c(N)c(N(CCOC)C(=O)c2cccc(S(=O)(=O)N(C)c3ccccc3)c2)c(=O)[nH]c1=O -1.94
CN(C(=O)c1cc2c(=O)n3ccccc3nc2s1)C1CCCCC1 -0.51
CCN(CC)c1ccc(S(=O)(=O)N2CCCCC2)cc1NC(=O)C1=COCCO1 1.68
COc1ccc(CCN=C2SCC(=O)N2C)cc1OC 0.11
COCOc1cc(O)c(C(=O)/C=C/c2ccc(OCOC)c(OCOC)c2)c(OCOC)c1 1.19
CC(=O)OC(C(=O)NC1CCCCC1)c1ccccc1 (stereo unspecified) -0.67
COc1cccc(CN(C)CC(=O)NCc2ccccc2Cl)c1OC -3.73
Cc1ccc(S(=O)(=O)NCCC(=O)NC2CCN(Cc3ccccc3)CC2)cc1 -1.38
N#Cc1cccc(Nc2c3c(nc4ccccc24)CCCC3)c1 -0.49
CCc1cccc(C)c1NC(=O)COC(=O)CNC(=O)c1cccs1 -0.01
Cc1ccc(-c2cc(C(=O)NC3CCN(Cc4ccccc4)CC3)c3ccccc3n2)cc1 0
C=CCNC(=O)C1CC2c3ccccc3C1c1ccccc12 (stereo unspecified) -2.23
O=C(c1ccc(OC2CCN(C/C=C/c3ccc(F)cc3)CC2)cc1)N1CCCCC1 -2.2
CCn1c2ccccc2c2cc(NC(=O)COC(=O)c3ccccc3Br)ccc21 1.33
CC12CCC(=O)N1C(C(=O)Nc1ccc(F)c(F)c1F)CS2 (stereo unspecified) 1.46
CCN(CC)CCn1c2c(c(SCC(=O)Nc3nc4ccccc4s3)nc1=O)CCCC2 0.03
